The structures appear in SMILES notation. Out of some 210,000 compounds screened, about 5,900 (2.8%) were called active. Inconclusive results (about 5%) are left out. This excerpt belongs to a sample that is enriched for actives. Values without a mark were called inactive. Calls come from the whole dose curve; as a rule, active = well fitted activation curve with a large enough effect; inconclusive = small, poorly fitted or top-dose-only effect; inactive = no such curve, though single readings can be large or run the other way.
Potency is the fitted concentration of half-maximal effect.

A short description of the test: qHTS Assay for Enhancers of SMN2 Splice Variant Expression. For activity change, positive = activation: % of control where 0% means no effect. Note: nearly all actives have a fitted effect of over 55% in size. Particulars: HEK293 SMN2-luciferase splicing reporter, luminescence, 30-36 h; series mostly up to 46.1 µM; activity change, positive = activation: at the top concentration. Summed up:
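qHTS luciferase splicing reporter: luminescence rises when SMN2 exon 7 is included in transfected HEK293 cells. Compound exposure lasted 30-36 h at 37C, with 4.5 mM final sodium butyrate as control, followed by a ONE-Glo read.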
`CCC(C(=O)Nc1cccc(Cl)c1C)n1nc(-c2ccc(C)cc2)ccc1=O` (configuration not stated): the “activity change, positive = activation” value was -3.41%.
Still for that read-out and setting: next, `COc1ccc(OCC(=O)Nc2nnc(-c3ccco3)s2)cc1`: 4.15%; `Cc1ccc2nc(/C(C#N)=C\c3ccc(OC(=O)c4cccs4)cc3)[nH]c2c1`: 1.65%.
In the case of `CCCC12CN3CC(CCC)(CN(C1)C3c1c[nH]c3ccc(OC)cc13)C2=O` (configuration not stated), the “activity change, positive = activation” value was -5.47%.
`COc1ccc(CNC(=O)Cn2nnc(-c3ccc(S(C)(=O)=O)cc3)n2)cc1`: the “activity change, positive = activation” value is -2.53%.
For `COc1cc(OC)c(C2C=C(C(=O)O)Nc3ncnn32)cc1OC` (configuration not stated), the “activity change, positive = activation” value is -0.129%.
Same read-out and setting: next, `COc1cccc(CNC(=O)c2ccc3c(Cl)c4c(nc3c2)CCCC4)c1`: -13.9%.
In the case of `CCOc1ccccc1NC(=O)Cn1c(=O)n(-c2cccc(C)c2)c(=O)c2c1c1cc(OC)ccc1n2C`, the “activity change, positive = activation” value is -0.773%.
Still for that read-out and setting: the value for `Cc1ccc(S(=O)(=O)c2nc(-c3ccco3)oc2SCC(=O)Nc2ccc(F)cc2)cc1` was -0.512%; that for `CCCC(=O)Nc1ccc(NC(=O)c2sc3ccccc3c2Cl)cc1` was 7.87%.
In the case of `CCc1ccc(NC(=O)Cn2c(=O)n(CCC(=O)NCc3ccc4c(c3)OCO4)c(=O)c3ccccc32)cc1`, the “activity change, positive = activation” value is 0.862%.
As for `CC(OC(=O)c1ccc2ccccc2n1)C(=O)c1ccccc1` (configuration not stated), the “activity change, positive = activation” value was -3.13%.
Still for that read-out and setting: next, `COC(=O)N1C(/C=C/C=C/c2ccc(OC)cc2)=Cc2ccccc2C1CC(C)=O` (configuration not stated): -7.94% [at 9.22 µM].
As to `COc1ccc(NC(=O)CC2COc3ccccc3O2)c(OC)c1` (configuration not stated), the “activity change, positive = activation” value was -9.35%.
Regarding `CSCc1ccc(C(=O)Nc2cc(C)cc(C)c2)cc1`, the Potency was 12.6 µM (active).
For the compound `CCOC(=O)C1CCCN(CC(=O)Nc2cc(C)c3c(=O)oc4ccccc4c3n2)C1` (configuration not stated), the “activity change, positive = activation” value was -14.2%.
For `Cc1ccc(NC(=O)CN2CCC(C(N)=O)CC2)cc1[N+](=O)[O-]`, the “activity change, positive = activation” value was 8.3%.
On the same count and under the same terms, next, `Cc1nc2ccc(S(=O)(=O)NC(C(=O)NCc3ccccc3Cl)C(C)C)cc2s1` (configuration not stated): 12.8%.
On the same count and under the same terms, next, `COc1ccc(Nc2ncc3c(n2)CCN(C(=O)OC(C)(C)C)C3)cc1`: 19.1%.
The same measure, in the same setting: next, `CCOc1ccc(Nc2nc(Cl)nc(N3CCN(c4ccc(OC)cc4)CC3)n2)cc1`: -50.9%.
As to `Clc1ccc2nc(CSc3ccccc3)cn2c1`, the Potency was 3.16 µM (active).
With `COc1cc(CN(CC2CCCO2)C(=O)c2ccccc2F)cc(OC)c1OC` (configuration not stated), the “activity change, positive = activation” value is -5.28%.
In the case of `COc1ccc(CCn2cc3c(c2-c2ccc(Br)cc2)c(=O)n(C)c(=O)n3C)cc1OC`, the “activity change, positive = activation” value is -0.506%.
The same measure, in the same setting: next, `CCOc1ccc(Nc2oc(/C=C/c3ccc(F)cc3)nc2C#N)cc1`: -3.75%; `CCN(CC)CCNC(=O)c1cc2c(=O)oc3ccc(C)cc3c2s1`: -6.23%.
On the same count and under the same terms, the value for `Cc1ccc(C(=O)OCc2nc(N)nc(Nc3ccccc3C)n2)cc1` was -27.6%; that for `COc1ccc(N2CCN(C(=O)c3cn(C)c4ccc(S(=O)(=O)N5CCOCC5)cc4c3=O)CC2)cc1` was -4.72%.
As to `O=C(Cn1c(COc2ccccc2)nc2ccccc21)Nc1cc(Cl)c(Cl)cc1Cl`, the “activity change, positive = activation” value is -1.19%.
The same measure, in the same setting: next, `Cc1cc(C)c2oc(C(=O)Nc3ccc(S(=O)(=O)Nc4nccc(C)n4)cc3)cc(=O)c2c1`: 13.5%; `O=C(CN1C(=O)COc2ccc(S(=O)(=O)N3CCCCCC3)cc21)N1CCN(c2cccc(C(F)(F)F)c2)CC1`: -1.59%.
Turning to `COCc1cc(C)nc(SCC(=O)Nc2cccc(C)c2)c1C#N`, the “activity change, positive = activation” value was -0.269%.
Still for that read-out and setting: next, `Cc1ccc(-c2cc(C(F)(F)F)c(C#N)c(SCC(=O)Nc3ccccc3)n2)cc1`: 3.98%; `Cc1cccc(NC(=O)Cn2c(=O)n(CCC(C)C)c(=O)c3cccnc32)c1`: 1.67%.
`CC(C)c1ccc(OCC(=O)N(Cc2ccc(N(C)C)cc2)C2CCS(=O)(=O)C2)cc1` (configuration not stated): the “activity change, positive = activation” value was -13.2%.
In the case of `CC1CCCCN1Cc1c(O)ccc2c(=O)c(-c3cccc(Cl)c3)c(C(F)(F)F)oc12` (configuration not stated), the “activity change, positive = activation” value is 0.89%.
Still for that read-out and setting: the value for `CCOC(=O)C1CCN(C(=O)CSc2c3c(nc4ccc(Cl)cc24)CCCC3)CC1` was -23.6%.
For the compound `C1=C(CCNc2ncnc3c2cnn3-c2ccccc2)CCCC1`, the Potency was 12.6 µM (active).
As for `Cc1cc(NC(=O)Cn2nc(C(F)(F)F)c3c2CCCC3)no1`, the Potency is 14.1 µM (active).
For the compound `O=C(NCCC1=CCCCC1)C1CCN(Cc2cnn(-c3ccccc3)c2-n2cccc2)CC1`, the “activity change, positive = activation” value was -22.3%.
Same read-out and setting: the value for `COc1ccc(CNc2nc(-c3ccccc3)nn2C(=O)c2ccccc2OC)cc1` was 10.8%.
Take `COc1cccc(C(=O)Nc2cc3c(cc2Br)OCCCO3)c1`: the Potency was 10 µM (active).
As to `COc1c(C)cccc1C(=O)Nc1cc(Cl)ccc1N1CCOCC1`, the “activity change, positive = activation” value was 11.4%.
The same measure, in the same setting: next, `Cc1cc(C)nc(NS(=O)(=O)c2ccc(NC(=O)c3cc(=O)c4ccc(C)c(C)c4o3)cc2)n1`: 2.53%; `O=c1cc(COc2cccc(C(F)(F)F)c2)nc2sc3c(n12)CCCC3`: -3.58%; `COc1ccccc1-c1cc(C(F)(F)F)nc(S(=O)(=O)CCCC(=O)Nc2ccc(F)cc2F)n1`: 2.69%.
Still for that read-out and setting: the value for `CCOc1c(CNCc2ccc(C(=O)O)cc2)cccc1OC` was 0.734%.
For the compound `O=C(CSc1cccc[n+]1[O-])c1ccc(-c2ccccc2)cc1`, the Potency is 12.6 µM (active).
In the case of `CCOc1ccc(NC(=O)c2c(NC(=O)Cc3ccccc3)sc3c2CCCCC3)cc1`, the “activity change, positive = activation” value was 0.873%.
Turning to `CNc1nc(Nc2ccc(C)c(Cl)c2)nc(N)c1[N+](=O)[O-]`, the Potency was 11.2 µM (active).
For `CC(=O)c1ccc(NC(=S)NC(=O)CC(C)C)cc1`, the Potency was 7.94 µM (active).
For the compound `COc1ccccc1NC(=O)c1ccc(C)s1`, the Potency is 12.6 µM (active).
`O=C(c1ccc2c(c1)N(Cc1ccc(Cl)cc1)C(=O)c1ccccc1S2(=O)=O)N1CCCCC1`: the “activity change, positive = activation” value is -11.6%.
Consider `Cc1ccc(C(C(=O)NCc2ccco2)N(CC2CCCO2)C(=O)Cn2nnc3ccccc32)cc1` (configuration not stated), for which the “activity change, positive = activation” value is -6.37%.
Still for that read-out and setting: the value for `COCCNC(=O)C(c1ccc(C)o1)N(Cc1ccccc1)C(=O)Cn1nnc2ccccc21` (configuration not stated) was 17.9%; that for `O=C(Cn1c(=O)n(-c2ccc(F)cc2)c(=O)c2sc3ccccc3c21)NC1CCCC1` was -12.8%; that for `Cc1ccc(-n2ncc3c(=O)n(Cc4cccc(C(F)(F)F)c4)cnc32)cc1C` was 0.0711%.
Still for that read-out and setting: the value for `CC(C)c1ccc(Cn2c(COc3ccccc3)nc3ccccc32)cc1` was -1.83%.
In the case of `Cc1ccc(OCCn2c(CNc3ccccc3C)nc3ccccc32)cc1`, the “activity change, positive = activation” value was 4.39%.
Regarding `O=C(Nc1nc2cc3c(cc2s1)OCCO3)c1cccc(S(=O)(=O)N2CCOCC2)c1`, the “activity change, positive = activation” value was -46.1%.
Same read-out and setting: the value for `Cc1nc(N2CCCCC2)sc1C=O` was 25%.
With `Cc1ccnc(Nc2nc3ccccc3s2)n1`, the Potency is 3.55 µM (active).
Regarding `COc1ccc2nc(SCc3ccccc3)nc(C)c2c1`, the Potency is 11.2 µM (active).
`NC(=NC(=O)c1ccccc1)N1CCOCC1`: the “activity change, positive = activation” value was 8.74%.
With `Cc1ccccc1-n1c(=O)c2ccccc2n(Cc2ccc(F)cc2)c1=O`, the “activity change, positive = activation” value was -3.73%.
With `O=C(O)c1ccc(N/N=C/c2cn(-c3ccccc3)nc2-c2cccs2)cc1`, the Potency is 7.94 µM (active).
For the compound `COc1ccc(C(=O)Nc2sc(C)c(C)c2CN2CCOCC2)cc1`, the Potency is 12.6 µM (active).
`O=C(Nc1ccc(Oc2ccccc2)cc1)c1ccco1`: the Potency is 15.8 µM (active).

(Values after PubChem BioAssay AID1458 (National Center for Advancing Translational Sciences (NCATS), 2008).)
